Experimental data: PubChem BioAssay AID1813 (Broad Institute, 2009)
Screen size: about 300,000 compounds; about 2,500 (0.83%) were called active. For the sample, actives were picked, then their nearest neighbours and some compounds at random. Values without a mark were called inactive. Cut-off read from the data, not from the text of the source: active = inhibition above about 60%; inconclusive = no clear call, values can overlap the other calls; inactive = below that.

Experiment: MLPCN primary screen, SNCA 5' untranslated region (AID 1813);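 note: H4 neuroglioblastoma cells stably carrying SNCA 5'UTR luciferase fusion; 0% = DMSO wells and 100% = positive control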
Details: alpha-synuclein 5'UTR reporter, inhibitor activity; hits give high values; tested at 7.5 µM

Compound | inhibition
CCCc1cc(=O)[nH]c(SCC(=O)OCc2ccccc2)n1 | 13.7%
COc1ccccc1C1C2=C(COC2=O)Nc2cc3c(cc21)OCO3 (configuration not stated) | 98.1% (active)
Cc1nc(-c2nnc(SCC(=O)Nc3cc(C(F)(F)F)cc(C(F)(F)F)c3)n2C)cs1 | 15.6%
CCC1=C(OC(=O)N(CC)CC)N2C(=O)OC(=NCCc3c[nH]c4ccccc34)[C@]2(C)[C@H]2C1=CC[C@H]1C(=O)N(CC)C(=O)[C@H]12 | -3.3%
CCOC(=O)N1CCN(S(=O)(=O)c2ccc(OC)cc2)CC1 | 4.08%
CCN(CC)c1ccc(/C=N/NC(=O)CNC(=O)c2cccnc2)cc1 | 5.51%
CSc1nc2ccc(S(=O)(=O)N3CCc4ccccc43)cc2s1 | 1.39%
Cc1ccc(CN2CCN(Cc3ccc4ncccc4c3)CC2CCO)cc1 (configuration not stated) | -3.25%
CCN1CCN(C(c2cccnc2)c2cc(Cl)c3cccnc3c2O)CC1 (configuration not stated) | -29.1%
Cc1cc(C(=O)Cn2cnc3cc([N+](=O)[O-])ccc3c2=O)c(C)n1CC1CCCO1 (configuration not stated) | -21.1%
COC(=O)C(C)n1cnc2c(nnn2-c2cccc(Cl)c2)c1=O (configuration not stated) | -6.77%
Fc1ccc(-n2c(Cc3ccccc3)nnc2SCc2nc(-c3ccc(Cl)cc3)no2)cc1 | -3.62%
Cc1ccc(C(=O)NCCNC(=O)c2cnccn2)cc1 | -3.06%
COc1ccc(CNC(=O)CSc2n[nH]c(N)n2)cc1OC | 4.62%
CC(=O)Nc1nonc1-c1nc2ccccc2n1Cc1ccccn1 | 19%
OCCCNc1nc(-c2ccccc2)c2cc(Cl)ccc2n1 | 30.4%
Cn1c(Cc2cccs2)nnc1SCC(=O)Nc1ccccc1 | 11%
CN(C)c1ccc(C(CNC(=O)c2ccc(F)cc2)c2c[nH]c3ccccc23)cc1 (configuration not stated) | 4.86%
COc1cccc(C(=O)n2ccc(-c3cccs3)n2)c1 | 2.56%
Cc1nn(CC(=O)Nc2nc3ccccc3s2)c(C)c1[N+](=O)[O-] | 5.8%
COc1ccc(CCn2c(=N)c(C(=O)NCC3CCCO3)cc3c(=O)n4cccc(C)c4nc32)cc1OC (configuration not stated) | -9.36%

Compound | inhibition
CNC(=O)C(=O)N/N=C/c1ccccn1 | 10.9%
CCOC(=O)N1CCN(S(=O)(=O)c2ccc(C(=O)Nc3ccc(F)cc3F)cc2)CC1 | 69.5% (active)
CCCOc1ccccc1C1CC(=O)Nc2cc3c(cc21)OCO3 (configuration not stated) | 111% (active)
CN(CC(=O)NNC(=O)CNC(=O)c1ccccc1Cl)S(=O)(=O)c1ccc(Cl)cc1 | -12.7%
CCOc1cc2[nH]c(=S)n(Cc3ccc(C(=O)NCCOC)cc3)c(=O)c2cc1OCC | 13.8%
OCCN1CCN(C(=S)c2ccc(-c3ccccc3)cc2)CC1 | 88% (active)
Cc1nc(N2CCCCC2)sc1C=O | 10.9%
CCCCn1ccnc1C(=O)c1cccc(S(=O)(=O)N2c3ccccc3CC2C)c1 (configuration not stated) | 4.82%
C=CCn1c(CCNC(=O)c2ccccc2F)nnc1SCC(=O)Nc1ccc(OC)cc1 | -21.5%
Nc1nonc1-n1nnc(C(=O)N/N=C/c2c[nH]c3ccccc23)c1-c1ccccc1 | 1.28%
COCCC(=O)N1CCC(Oc2ccc(C(=O)NCc3ccon3)cc2)CC1 | -4.68%
C=CCOc1ccc(/C=C2\SC(=S)N(CCC(=O)O)C2=O)cc1 | 80% (active)
CCCCN(C)CCC(=O)Nc1ccc(Cl)cc1 | -18.3%
CC(=O)N1c2ccc(S(=O)(=O)N3CCCC(C(=O)Nc4cccc(F)c4)C3)cc2CC1C (configuration not stated) | 4.33%
CCCOc1cccc(C(=O)Nc2nnn(CCC)n2)c1 | -87.6%
CN1C(=O)[C@H]2[C@@H](C3CC3)N3C(=O)CN(Cc4ccccc4)C(=O)[C@@]3(C)[C@H]2C1=O | -12.7%
Cc1ccc(CN2CCNC(=O)C2CC(=O)NCc2csc(C(C)C)n2)cc1 (configuration not stated) | 9.72%
Brc1ccc2c(c1)[C@H]1OCC[C@H]1[C@@H](c1cccs1)N2 | 72.2% (active)
COc1ccc(-c2oc3ncn(Cc4ccco4)c(=N)c3c2-c2ccc(OC)cc2)cc1 | 36%
CC(=O)N1C(C)c2ccccc2C(C)(C)CC12CCCCC2 (configuration not stated) | -9.23%
CCOc1ccc2nc(N(CCCN(C)C)C(=O)c3ccc(C(=O)c4ccccc4)cc3)sc2c1 | 90.2% (active)

Compound | inhibition
CSc1ncc(Sc2ccccc2)c(C(=O)O)n1 | 9.17%
CCCNC(=O)N1CCN(C(=O)NCCC)CC1 | 8.45%
CN1CN(C)c2ccc([N+](=O)[O-])c3cccc1c23 | 35.2%
CC(C)c1ccc(Cc2nnc(NCCCO)[nH]c2=O)cc1 | -13.1%
COc1ccc(Br)c2c1C(=O)CC2 | 8.26%
CCCC1=Nc2cc(C(=O)NCc3ccco3)ccc2Sc2ccccc21 | 87.6% (active)
O=C(NCCN1C(=O)C2C3C=CC(C3)C2C1=O)Nc1ccccn1 (configuration not stated) | -5.4%
CCOC(=O)c1sc(C)c2c1NC(C)(c1cccc3ccccc13)NC2=O (configuration not stated) | 31.1%
CCn1c(CNC(=O)c2cc(OC)c(OC)c(OC)c2)cc2cc(C)ccc21 | -1.14%
CCOc1cc(N2CCOCC2)c(OCC)cc1NC(=O)COc1cccc(Cl)c1 | 9.4%
CCCCCOc1ccc(/C=C/C(=O)NCCc2nc3ccccc3[nH]2)cc1OC | 14.1%
O=c1c([N+](=O)[O-])cc(C(F)(F)F)cn1Cc1cccc(Cl)c1 | 17.2%
CC1(C)OC(=O)N2CCc3ccccc3C21C (configuration not stated) | -10.7%
CCN1CCN(c2cc3nc(C)n(Cc4ccccc4)c(=O)c3cc2NC(=O)c2ccccc2F)CC1 | 65.1% (active)
CC(C)CN(C(=O)c1ccc2c(c1)OCO2)C1CCS(=O)(=O)C1 (configuration not stated) | -8.68%
CCOc1cc(/C=C2\SC(N3CCCC(C)C3)=NC2=O)ccc1O (configuration not stated) | -40.1%
Cc1ccc(CNC(=O)CCNS(=O)(=O)c2cccc3nonc23)cc1 | 9.75%
CCOC(=O)c1cnc(-n2nc(C)cc2C)nc1NNc1cc(C)nc(-c2ccccc2)n1 | 105% (active)
c1c2c(cc3sc(N4CCCCC4)nc13)OCCO2 | 107% (active)
NS(=O)(=O)c1cccnc1Nc1cccc(Cl)c1 | -2.47%
